Several values for one entry are separate records, joined by “and”; a condition that tells them apart may be missing. Identical values can stand only once. Results filed as inconclusive are left out. Some structures have more than one record in an assay (separate samples or runs), and their calls can disagree. Activity calls are given as the source filed them. Unless noted, calls follow the shape of the full dose curve.
Columns and labels:
[1] = Nuclear factor erythroid 2-related factor 2/antioxidant responsive element (Nrf2/ARE) small molecule agonists: qHTS cell viability counter screen in human keratinocytes (AID 1919968; active = well fitted curve in the direction sought with a large enough effect in the repeat runs; an effect the other way counts as inactive or inconclusive; also: nearly all actives have a fitted effect of over 55% in size; also: potency is read from the fitted curve at half-maximal effect)
Procedure, shortened: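 KeratinoSens HaCaT cells, 1,500/well, preincubated 5 h, then exposed to compounds in DMSO for 23 h at 37 C/5% CO2. Viability read as CellTiter-Fluor fluorescence after 1 h, in the same wells as the ARE-luciferase read.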

[2] = biological target: Gonadotropin-releasing hormone receptor (Homo sapiens) (UniProt P30968); experiment: Human gonadotropin-releasing hormone receptor (GnRHR) small molecule agonists, calcium flux assay in GnRHR-HEK293 cells (AID 1920063); also: nearly all actives have a fitted effect of over 35% in size
Procedure, shortened: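 HEK293 cells stably expressing human GnRHR were dye-loaded for 1 h at 37 C. Compound was added in agonist mode and fluorescence (Ex/Em 480/540) recorded kinetically for 3 min. Fifteen concentrations, triplicates.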

[3] = biological target: KiSS-1 receptor (Homo sapiens) (UniProt Q969F8); experiment: Human kisspeptin (KISS1R) small molecule agonists, calcium flux assay in KISS1R-HEK293 cells (AID 1920064; active = well fitted curve in the direction sought with a large enough effect in the repeat runs; an effect the other way counts as inactive or inconclusive)
Procedure, shortened: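 HEK293 cells stably expressing human KISS1R were loaded with calcium dye for 1 h at 37 C, then given compound; fluorescence (Ex/Em 480/540) was read kinetically for 3 min. Fifteen concentrations, triplicate.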

[4] = G protein-coupled receptor (GPCR) small molecule agonists, calcium flux assay: HEK293 wild type cell line counter screen (AID 1920065)
Procedure, shortened: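 Wild-type HEK293 cells plated 18 h, loaded with calcium dye 1 h at 37 C, then compounds added in agonist mode (ATP as positive control). Kinetic fluorescence Ex/Em 480/540 recorded 3 min at 1 sec intervals; 15 concentrations, triplicate.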

[5] = p53 small molecule agonists, cell-based qHTS assay with human liver microsomes (AID 1963577);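 also: p53 response element beta-lactamase reporter cells with liver microsomes plus NADPH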
Procedure, shortened: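 HLM-supplemented p53RE-bla reporter assay: 16 h compound exposure at 37 C, microsomes and NADPH each 0.5 mg/mL final, read by fluorescence intensity.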

[6] = p53 small molecule agonists, cell-based qHTS assay with rat liver microsomes (AID 1963578)
Procedure, shortened: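 Quantitative HTS of the Tox21 10K library: p53RE-bla cells, rat liver microsomes plus NADPH at 0.5 mg/mL final each, 16 h at 37 C, beta-lactamase fluorescence detection.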

[7] = p53 small molecule agonists, cell-based qHTS assay with human liver microsomes: qHTS cell viability counter screen (AID 1963579); also: nearly all actives have a fitted effect of over 45% in size
Procedure, shortened: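 Viability of p53RE-bla cells is measured as CellTiter-Glo luminescence following a 16 h, 37 C incubation with compound, liver microsomes from human donors and NADPH.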

[8] = p53 small molecule agonists, cell-based qHTS assay: qHTS cell viability counter screen (AID 1963581); also: nearly all actives have a fitted effect of over 45% in size
Procedure, shortened: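 p53RE-bla HCT-116 cells, compounds added 5 h after plating and incubated 16 h at 37 C. Cytotoxicity measured in the same wells as intracellular ATP by CellTiter-Glo luminescence after 30 min at room temperature.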

[9] = p53 small molecule agonists, cell-based qHTS assay (AID 1963582; active = well fitted activation curve with a large enough effect in the signal ratio in the repeat runs, not every such curve was filed as active; the % refers to the signal ratio)
Procedure, shortened: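 p53RE-bla reporter cells, compounds added in DMSO after 5 h plating, incubated 16 h at 37 C. Beta-lactamase read via 2 h room-temperature LiveBLAzer B/G FRET substrate, fluorescence intensity.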

[10] = biological target: 5-hydroxytryptamine receptor 2A (Homo sapiens) (UniProt P28223); experiment: 5-hydroxytryptamine receptor 2A (HTR2A) small molecule antagonists, cell-based qHTS assay (AID 1963586); also: nearly all actives have a fitted effect of over 45% in size
Procedure, shortened: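 Antagonist-mode intracellular calcium assay: DOI (4 nM) added after 5 min compound pre-incubation at room temperature to dye-loaded HTR2A-CHO cells. Fluorescence followed for 3 min, sampled every second.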

[11] = biological target: Muscarinic acetylcholine receptor M1 (Homo sapiens) (UniProt P11229); experiment: Cholinergic receptor muscarinic 1 (CHRM1) small molecule antagonists, cell-based qHTS assay (AID 1963588); also: nearly all actives have a fitted effect of over 40% in size; also: potency is read from the fitted curve at half-maximal effect
Procedure, shortened: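 CHRM1-CHO calcium-flux assay, antagonist mode. Cells were seeded 18 h, dye-loaded 1 h at 37 C and given compound for 5 min at RT, then acetylcholine was added at 50nM. FDSS fluorescence was read 3 min; 15 concentrations, three runs.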

[12] = biological target: Muscarinic acetylcholine receptor M1 (Homo sapiens) (UniProt P11229); experiment: Cholinergic receptor muscarinic 1 (CHRM1) small molecule agonists, cell-based qHTS assay (AID 1963589); also: nearly all actives have a fitted effect of over 35% in size
Procedure, shortened: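 CHO cells stably expressing human CHRM1 were loaded with calcium dye for 1 h at 37 C, then compound was added in agonist mode. Intracellular calcium fluorescence was followed kinetically at 1 s intervals. Fifteen concentrations were tested in three independent runs.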

[13] = cAMP Responsive Elements (CRE) small molecule agonists, cell-based qHTS assay (AID 1963590)
Procedure, shortened: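 CRE-bla HEK 293T cells, 2,000/well in DMEM with 10% dialyzed FBS and 25 mM HEPES, pre-incubated 18 h at 37 C, then exposed to compound 3 h at 37 C. Beta-lactamase reporter read with LiveBLAzer B/G FRET substrate after 2 h at room temperature.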

[14] = cAMP Responsive Elements (CRE) small molecule antagonists, cell-based qHTS assay (AID 1963591; active = well fitted inhibition curve with a large enough effect in the signal ratio in the repeat runs, not every such curve was filed as active; the % refers to the signal ratio)
Procedure, shortened: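 CRE-bla HEK293T cells plated 18 h, then given compound plus NKH477 at 0.25 uM final for 3 h at 37C. Beta-lactamase reporter read with LiveBLAzer B/G FRET substrate after 2 h at room temperature.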

[15] = biological target: D(2) dopamine receptor (Homo sapiens) (UniProt P14416); experiment: Dopamine D2 receptor (DRD2) small molecule agonists, cell-based qHTS assay (AID 1963594); also: nearly all actives have a fitted effect of over 35% in size
Procedure, shortened: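 HEK293 cells stably expressing DRD2 were cultured 24 h at 37 C, then given Ro20-1724 (0.1 mM final) and compounds for 10 min at room temperature. NKH477 (200nM) was then added for 30 min. cAMP was read by HTRF.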

[16] = biological target: D(2) dopamine receptor (Homo sapiens) (UniProt P14416); experiment: Dopamine D2 receptor (DRD2) small molecule antagonists, cell-based qHTS assay (AID 1963595; active = well fitted inhibition curve with a large enough effect in the signal ratio in the repeat runs, with a control signal flat; the % refers to the signal ratio; also: potency is read from the fitted curve at half-maximal effect)
Procedure, shortened: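 Human DRD2 antagonist qHTS measuring cAMP by HTRF. The cells are exposed to compound for 10 min, then to NKH477 (200 nM) and quinpirole (12 nM) for 30 min at RT, with Ro20-1724 (0.1 mM) present throughout.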

[17] = biological target: 5-hydroxytryptamine receptor 2A (Homo sapiens) (UniProt P28223); experiment: 5-hydroxytryptamine receptor 2A (HTR2A) small molecule agonists, cell-based qHTS assay (AID 1963587); also: nearly all actives have a fitted effect of over 30% in size
Procedure, shortened: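 HTR2A-CHO cells, plated 18 h at 37 C/5% CO2, dye-loaded 1 h at 37 C; compounds in DMSO added by pin tool (agonist mode). Intracellular calcium flux read as kinetic fluorescence on FDSS over 2 min at 1 s intervals.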

[18] = p53 small molecule agonists, cell-based qHTS assay with rat liver microsomes: qHTS cell viability counter screen (AID 1963580); also: nearly all actives have a fitted effect of over 45% in size; also: potency is read from the fitted curve at half-maximal effect
Procedure, shortened: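 p53RE-bla HCT-116 cells (4,000/well) rested 5 h at 37 C, then given Tox21 compounds in DMSO with rat liver microsomes (0.5 mg/mL final) plus NADPH (0.5 mg/mL final) for 16 h at 37 C. Viability read by CellTiter-Glo luminescence after 30 min at room temperature.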

[19] = biological target: Beta-2 adrenergic receptor (Homo sapiens) (UniProt P07550); experiment: Adrenergic beta2 receptor (ADRB2) small molecule antagonists, cell-based qHTS assay (AID 1963592); also: nearly all actives have a fitted effect of over 50% in size; also: potency is read from the fitted curve at half-maximal effect
Procedure, shortened: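 Cells (CHO, stable ADRB2 overexpression) incubated 18-20hr at 37C; compounds added from DMSO; agonist mix (1nM isoproterenol, 100uM IBMX, 25uM Ro-20-1724) added; 0.5hr RT; d2-cAMP and anti-cAMP-cryptate added; 1hr RT; 665/615 nm read.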

[20] = biological target: Beta-2 adrenergic receptor (Homo sapiens) (UniProt P07550); experiment: Adrenergic beta2 receptor (ADRB2) small molecule agonists, cell-based qHTS assay (AID 1963593);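 also: CHO cells stably overexpressing human ADRB2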
Procedure, shortened: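 CHO cells stably over-expressing ADRB2 were plated overnight at 37C, then dosed with compounds plus a stimulation mix containing 100uM IBMX and 25uM Ro-20-1724 for 0.5hr at room temperature. cAMP was measured by HTRF competition, 1hr.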

Measured: Potency

Beta-2 adrenergic receptor (Homo sapiens), sequence (P07550 whole entry, looked up): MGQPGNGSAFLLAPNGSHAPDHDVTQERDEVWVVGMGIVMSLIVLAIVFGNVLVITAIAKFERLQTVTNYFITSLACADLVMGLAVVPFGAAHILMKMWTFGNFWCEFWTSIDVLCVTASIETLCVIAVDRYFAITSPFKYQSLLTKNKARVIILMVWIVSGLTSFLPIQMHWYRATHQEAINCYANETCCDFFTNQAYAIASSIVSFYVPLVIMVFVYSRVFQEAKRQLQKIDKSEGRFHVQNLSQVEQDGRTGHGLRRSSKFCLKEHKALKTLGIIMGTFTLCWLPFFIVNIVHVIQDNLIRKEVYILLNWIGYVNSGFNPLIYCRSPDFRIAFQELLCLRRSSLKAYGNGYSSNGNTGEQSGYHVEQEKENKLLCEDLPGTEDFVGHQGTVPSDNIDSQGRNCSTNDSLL
Gonadotropin-releasing hormone receptor (Homo sapiens), sequence (P30968 whole entry, looked up): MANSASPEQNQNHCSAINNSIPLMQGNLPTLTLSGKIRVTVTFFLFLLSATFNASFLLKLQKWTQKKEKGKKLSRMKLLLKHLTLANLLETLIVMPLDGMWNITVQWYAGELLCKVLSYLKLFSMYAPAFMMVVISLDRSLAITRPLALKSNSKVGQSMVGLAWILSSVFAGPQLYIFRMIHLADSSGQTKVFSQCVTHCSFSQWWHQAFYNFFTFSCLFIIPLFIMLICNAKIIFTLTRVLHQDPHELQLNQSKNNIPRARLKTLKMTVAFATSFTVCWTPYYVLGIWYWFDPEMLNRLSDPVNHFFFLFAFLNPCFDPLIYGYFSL
D(2) dopamine receptor (Homo sapiens), sequence (P14416 whole entry, looked up): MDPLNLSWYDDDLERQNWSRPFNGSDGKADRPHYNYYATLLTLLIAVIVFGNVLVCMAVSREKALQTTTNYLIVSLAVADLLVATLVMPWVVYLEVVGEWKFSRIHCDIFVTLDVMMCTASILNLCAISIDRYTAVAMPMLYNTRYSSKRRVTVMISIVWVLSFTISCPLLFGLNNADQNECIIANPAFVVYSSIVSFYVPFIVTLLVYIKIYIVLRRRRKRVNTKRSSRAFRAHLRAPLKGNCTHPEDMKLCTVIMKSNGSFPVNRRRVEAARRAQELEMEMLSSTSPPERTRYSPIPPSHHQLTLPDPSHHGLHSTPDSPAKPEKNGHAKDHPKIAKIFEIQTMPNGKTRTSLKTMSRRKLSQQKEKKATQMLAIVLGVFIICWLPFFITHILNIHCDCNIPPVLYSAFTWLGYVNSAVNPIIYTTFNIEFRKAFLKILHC
5-hydroxytryptamine receptor 2A (Homo sapiens), sequence (P28223 whole entry, looked up): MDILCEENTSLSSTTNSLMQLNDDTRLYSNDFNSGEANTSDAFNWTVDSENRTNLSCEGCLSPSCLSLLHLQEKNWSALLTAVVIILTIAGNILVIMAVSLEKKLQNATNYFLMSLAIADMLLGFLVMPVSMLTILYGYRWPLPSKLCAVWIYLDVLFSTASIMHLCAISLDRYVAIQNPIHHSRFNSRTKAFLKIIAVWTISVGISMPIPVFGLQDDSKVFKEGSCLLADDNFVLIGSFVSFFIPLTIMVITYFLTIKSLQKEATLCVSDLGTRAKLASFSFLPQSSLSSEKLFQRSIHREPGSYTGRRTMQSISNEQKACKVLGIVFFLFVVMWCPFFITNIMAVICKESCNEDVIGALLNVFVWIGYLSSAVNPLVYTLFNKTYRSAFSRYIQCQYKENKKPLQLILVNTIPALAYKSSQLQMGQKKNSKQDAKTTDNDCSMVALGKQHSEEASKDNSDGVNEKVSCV
Muscarinic acetylcholine receptor M1 (Homo sapiens), sequence (P11229 whole entry, looked up): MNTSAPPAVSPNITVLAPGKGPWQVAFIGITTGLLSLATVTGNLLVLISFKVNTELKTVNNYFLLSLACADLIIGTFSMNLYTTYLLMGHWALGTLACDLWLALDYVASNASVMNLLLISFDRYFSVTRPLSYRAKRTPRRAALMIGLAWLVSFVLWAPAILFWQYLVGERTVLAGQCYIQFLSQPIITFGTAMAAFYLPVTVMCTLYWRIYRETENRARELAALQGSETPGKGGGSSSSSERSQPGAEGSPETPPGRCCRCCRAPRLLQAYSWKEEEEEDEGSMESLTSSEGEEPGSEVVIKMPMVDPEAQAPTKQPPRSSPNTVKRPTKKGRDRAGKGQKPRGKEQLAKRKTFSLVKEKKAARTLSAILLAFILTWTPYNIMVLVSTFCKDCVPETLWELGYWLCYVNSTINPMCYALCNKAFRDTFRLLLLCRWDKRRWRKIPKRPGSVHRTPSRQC
KiSS-1 receptor (Homo sapiens), sequence (Q969F8 whole entry, looked up): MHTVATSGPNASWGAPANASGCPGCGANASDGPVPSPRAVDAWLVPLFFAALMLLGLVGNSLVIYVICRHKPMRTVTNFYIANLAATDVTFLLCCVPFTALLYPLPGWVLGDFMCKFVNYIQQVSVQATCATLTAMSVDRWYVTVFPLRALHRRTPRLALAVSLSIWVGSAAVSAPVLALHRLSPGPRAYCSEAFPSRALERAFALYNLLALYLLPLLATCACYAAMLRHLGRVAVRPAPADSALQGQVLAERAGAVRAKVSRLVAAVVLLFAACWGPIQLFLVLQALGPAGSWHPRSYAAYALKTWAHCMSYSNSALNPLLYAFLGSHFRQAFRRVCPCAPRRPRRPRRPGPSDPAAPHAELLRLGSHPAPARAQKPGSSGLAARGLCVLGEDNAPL

CCN
not listed: [17] | [18] | [19] | [20]
inactive: all other assays above

O=S(=O)(Cl)Cl
not listed: [18] | [19] | [20]
inactive: all other assays above

c1ccc2c(c1)-c1cccc3cccc-2c13
not listed: [6] | [12] | [15] | [20]
inactive: all other assays above

C[C@]12CC[C@H]3[C@@H](CC=C4C[C@@H](O)CC[C@@]43C)[C@@H]1CC[C@@H]2O
not listed: [5] | [10] | [11] | [12] | [17] | [18] | [20]
inactive: all other assays above

CCNc1nc(NC(C)(C)C)nc(SC)n1
not listed: [5] | [14] | [17] | [20]
inactive: all other assays above

Sc1ccccc1
not listed: [5] | [6] | [9]
inactive: all other assays above

N[C@@H](Cc1ccc(N(CCCl)CCCl)cc1)C(=O)O
not listed: [9] | [10] | [11] | [12] | [15] | [17]
inactive: all other assays above

C=CC(=O)OCC(CC)(COC(=O)C=C)COC(=O)C=C
inactive: [2] | [3] | [4] | [5] | [6] | [10] | [17] | [11] | [12] | [15]
inactive and 48.6 µM (active): [16]
active: [1] 6.28 µM and 12.2 µM

O=C(CBr)c1ccc(O)cc1
not listed: [5]
inactive: all other assays above

CN(C)c1ccc(N=O)cc1
active: [1] 27.4 µM and 54.5 µM
not listed: [6] | [9] | [13] | [14] | [15] | [16] | [19] | [20]
inactive: all other assays above

Cc1ccc(Cl)c(O)c1
not listed: [8] | [20]
inactive: all other assays above

CN(C)C(=S)S
active: [1] 9.89 µM and 607 nM and 27.3 µM
inactive and 8.08 µM (active): [18]
not listed: [5] | [6] | [9]
inactive: all other assays above

CC(C)C#N
not listed: [5] | [6] | [9]
inactive: all other assays above

C[C@]12CCC(=O)C[C@@H]1CC[C@@H]1[C@@H]2CC[C@]2(C)[C@@H](O)CC[C@@H]12
inactive: [1] | [2] | [3] | [4] | [5] | [6] | [8] | [9] | [15] | [16]
active: [19] 9.7 µM

O=C(CCl)CCl
active: [1] 50.3 µM and 54.5 µM
not listed: [18] | [20]
inactive: all other assays above

C[Si](Cn1cncn1)(c1ccc(F)cc1)c1ccc(F)cc1
active: [11] 42.1 µM
not listed: [8] | [9] | [13] | [20]
inactive: all other assays above

Nc1c(Cl)c(Cl)nc(C(=O)O)c1Cl
not listed: [5] | [13] | [20]
inactive: all other assays above

— PubChem BioAssay (Tox21)
